Mcl1 Bid PPI – Mcl-1/Bid interaction inhibition; TR-FRET Mcl-1/Bid-Dy647 peptide binding, 1536-well; Q07820; inhibition, % at 21.7 µM; hit rate 0.97% among 220,000;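 active means compounds that cut the binding signal by more than half at the single screening dose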;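 further: His-tagged Mcl-1 with europium anti-His antibody binding Bid BH3 peptide; 0% = Mcl-1 plus peptide wells and 100% = peptide-only wells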
Target sequence (Q07820 whole entry, looked up): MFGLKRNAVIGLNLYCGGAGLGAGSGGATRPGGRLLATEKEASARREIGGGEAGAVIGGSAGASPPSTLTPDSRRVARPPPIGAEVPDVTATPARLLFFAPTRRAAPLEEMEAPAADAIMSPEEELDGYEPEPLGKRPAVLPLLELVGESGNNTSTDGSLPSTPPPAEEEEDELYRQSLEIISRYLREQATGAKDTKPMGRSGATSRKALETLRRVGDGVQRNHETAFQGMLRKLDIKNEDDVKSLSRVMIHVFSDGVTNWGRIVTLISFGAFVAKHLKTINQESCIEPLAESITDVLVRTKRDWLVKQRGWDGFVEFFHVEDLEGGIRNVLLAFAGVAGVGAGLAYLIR
Mcl-1 Bim block – inhibitors of Bim-Mcl-1 interaction, human; Bead-based flow cytometry, Bim peptide-Mcl-1 binding; inhibition, % at 10 µM; hit rate 0.1% among 190,000; AID 1009; in the data active means inhibition above about 40%;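 further: 0% = no compound tracer wells and 100% = peptide blocker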
Mcl1 Noxa PPI – Mcl-1/Noxa interaction inhibition. TR-FRET Mcl-1/Noxa peptide binding, 2 h. inhibition, % at 21.7 µM. hit rate 1.5% among 220,000;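 active means compounds that cut the protein-peptide binding signal by more than 50% relative to plate controls in a single-dose test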;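 further: His-tagged Mcl-1 with rhodamine Noxa BH3 peptide and terbium anti-His antibody; 0% = Mcl-1 plus Noxa peptide wells and 100% = peptide-only wells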
p47phox inh – p47phox (human) inhibition. p47phox/p22phox peptide binding, fluorescence polarization, 2 h. inhibition, % at 24.7 µM. hit rate 0.53% among 220,000. AID 1274;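 further: 0% = p47phox with labelled peptide and 100% = labelled peptide alone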
14-3-3 Bad PPI – disrupts binding of bovine 14-3-3 zeta to phospho-Bad peptide; hit rate 0.71% among 220,000; inhibition, % at 21.7 µM; P63103; TR-FRET 14-3-3zeta/Dy647-pBad peptide displacement, 1 h;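 active means inhibition above about 70%, limit read from the data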;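 further: 0% = full 14-3-3 plus peptide FRET controls and 100% = background without 14-3-3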
Target sequence (P63103 whole entry, looked up): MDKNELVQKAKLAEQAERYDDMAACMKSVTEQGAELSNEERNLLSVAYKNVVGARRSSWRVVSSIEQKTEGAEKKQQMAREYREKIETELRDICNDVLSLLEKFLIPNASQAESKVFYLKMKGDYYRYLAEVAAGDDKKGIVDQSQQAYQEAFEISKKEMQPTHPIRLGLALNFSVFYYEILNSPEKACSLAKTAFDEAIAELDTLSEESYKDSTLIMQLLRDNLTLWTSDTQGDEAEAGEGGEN
eIF4E-4G inh – blocks eIF4E binding to eIF4G. TR-FRET eIF4E-eIF4GI(517-606) binding, 2 h. hit rate 0.37% among 220,000. inhibition, % at 21.7 µM. P63073+Q04637;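 further: 0% = full FRET control wells and 100% = background wells lacking eIF4GI fragment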
* = called active by the depositor; / = no result given; [ ] = another dose, or the depositor's remark. Compounds with a hit are over-represented: about 3.3% of the library has one in this group of screens.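 How the source made its calls, unless noted: active means inhibition above about 30% (limit read from the data); inactive means the rest.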

SMILES | Mcl1 Bid PPI | Mcl-1 Bim block | Mcl1 Noxa PPI | p47phox inh | 14-3-3 Bad PPI | eIF4E-4G inh
COc1cccc(C2C(C(C)=O)=C(O)C(=O)N2CCNCCO)c1 (centres undefined) | -27 | 0 | 22 | -7 | 2 | -2
COc1cccc(NC(=O)C(NCC(C)(C)CN(C)C)c2ccccc2)c1 (centres undefined) | 32 | -3 | 35 | -11 | 70* | 7
CN(C)c1ccc(/C=N/NC(=O)c2ccccn2)cc1 | -71 | / | 6 | -8 | -4 | 5
Cc1ccc(-n2[nH]c(=O)c(-c3ccccn3)c2C)cc1 | -8 | 0 | 7 | -6 | -2 | 2
CCCN1C(=O)/C(=C\C=C2/Sc3ccccc3N2CC)SC1=S | -26 | 3 | -9 | 77* | -16 | -3
Cc1ccc(C(=O)NC(NC(=O)c2ccc(C)cc2)c2cccc([N+](=O)[O-])c2)cc1 | -5 | -1 | 7 | 1 | 9 | 3
CC1(C)Cc2c(sc3[nH]c(=S)n(Cc4ccco4)c(=O)c23)CO1 | -9 | -5 | 30 | -12 | 5 | -2
OC(CNC1CCCc2ccccc21)COc1ccc2ccccc2c1 (centres undefined) | 52* | -2 | 44 | -12 | 40 | 4
COc1ccc(NC(=O)C2=C(C)NC(=O)NC2c2cccc(OC)c2OC)c(OC)c1 (centres undefined) | 0 | 43* | -12 | -3 | -10 | 8
CC1(C)Cc2c(C#N)c(OCC(=O)c3ccc(Cl)cc3)nc(-c3ccco3)c2CO1 | -18 | -1 | 1 | -15 | -5 | -16
Cc1nc(C)c(Oc2cccc(C(F)(F)F)c2)c(=O)[nH]1 | -14 | / | -2 | 3 | -17 | -5
O=C(O)CC/C(=C\c1ccc(Cl)c([N+](=O)[O-])c1)c1nc2ccccc2s1 | 5 | -2 | 14 | -26 | -3 | 17
O=C(Nc1ccc(Cl)cc1)Nc1cccc2nsnc12 | -13 | / | -7 | -47 | -1 | -13
CCSc1cnn(-c2ccccc2)c(=O)c1SCC | -5 | -2 | 0 | -7 | -2 | -6
O=C1Nc2ccc(S(=O)(=O)N3CCCC3)c3cccc1c23 | -11 | -3 | 7 | -1 | -2 | -5
CC1=C(C(=O)OC(C)C)C(c2ccccc2Cl)CC(=O)N1 (centres undefined) | -4 | -1 | -7 | 0 | 80* | 4
CC(C)(CO)NCC(O)Cn1cc(C=O)c2ccccc21 (centres undefined) | -14 | -1 | 16 | 2 | 100* | 1
COc1cc(-c2nc(-c3ccc(NC(=O)c4ccc(Br)o4)cc3)no2)cc(OC)c1OC | 68* | 0 | 1 | -9 | 70 | -47
COc1cc(-c2nc(-c3ccccc3)c(-c3cccs3)[nH]2)cc(OC)c1O | -29 | 4 | 55* | -43 | -2 | 7
CCc1cc2c(N=Nc3c(O)[nH]c4ccccc34)ncnc2s1 | 10 | 0 | 15 | -35 | 4 | -8
CN(C)c1nc(Nc2ccccc2)nc(N(C)C)n1 | 13 | 0 | 12 | -1 | 80* | 0
O=C(CSc1nc(NS(=O)(=O)c2ccccc2)cc(=O)[nH]1)Nc1ccc(Cl)cc1 | 12 | 2 | 32 | -22 | 3 | -2
O=S1(=O)CCN(Cc2ccccc2C(F)(F)F)CC1 | -10 | 0 | 6 | 4 | -5 | 2
Cc1c(NC(=O)CSc2n[nH]c(=O)n2-c2ccccc2)c(=O)n(-c2ccccc2)n1C | -9 | -3 | 27 | 5 | 41 | 5
O=C(CSc1ccc2nnc(-c3cccc(F)c3)n2n1)N1CCCc2ccccc21 | -27 | 9 | -10 | 24 | 22 | 3
SMILES | Mcl1 Bid PPI | Mcl-1 Bim block | Mcl1 Noxa PPI | p47phox inh | 14-3-3 Bad PPI | eIF4E-4G inh
O=C(CSc1nnc(CNc2ccccc2)o1)N1CCc2ccccc21 | -3 | 2 | 1 | -7 | -2 | 36*
CN(Cc1ccccc1)C(=O)COC(=O)/C=C/c1ccco1 | -24 | -3 | 6 | -6 | -15 | 48*
COc1ccc(-c2nn3cnnc3s2)cc1OC | 53* | 1 | -6 | 8 | -10 | 5
CCN(CC)c1ccc(NC(=O)c2cncc(Br)c2)cc1 | -5 | -4 | 58* | -5 | 3 | -6
Cc1cc(C)cc(NC(=O)COc2ccc(C(=S)N3CCOCC3)cc2)c1 | -21 | -2 | -3 | 7 | -11 | -1
CCCS(=O)(=O)N1CCCC(C(=O)NCCc2ccc(Cl)cc2)C1 (centres undefined) | 55* | -2 | 0 | -11 | 13 | -1
FC(F)(F)c1ccc(Nc2nnnc3ccccc23)cc1 | -9 | 2 | 12 | -10 | 34 | 2
CCOc1ccc(/C=C/C2=Cc3c(sc(NC(=O)CSc4n[nH]c(N)n4)c3C#N)C(C)(C)C2)cc1 | -30 | 5 | 7 | 13 | -10 | 2
O=C1C2C3C=CC(CO)(O3)C2C(=O)N1c1ccccc1-c1ccccc1 (centres undefined) | 5 | -14 | 53* | 1 | 8 | 3
CCOc1ccc(CN2CCN(C(=O)c3cccc(F)c3)CC2)cc1 | 66* | 0 | 36 | 0 | 72* | 4
CC(CSc1nnnn1-c1ccccc1)Cn1c(N2CCN(C)CC2)nc2c1c(=O)[nH]c(=O)n2C (centres undefined) | -38 | 5 | 52* | 2 | 2 | -1
O=C(COc1ccccc1[N+](=O)[O-])Nc1ccc(NC(=O)c2cc3ccccc3o2)cc1 | 41 | -1 | -28 | 32* | 90* | 12
COc1ccc(-c2cc(C(F)(F)F)n3nc(C(=O)O)nc3n2)cc1 | 19 | 3 | 19 | 65* | 24 | -4
O=C1CC(C(=O)Nc2cc(Cl)ccc2Cl)n2ncnc2N1 (centres undefined) | -25 | -1 | -6 | -6 | -11 | -2
C/C(=N/NC(=O)c1cc2ccccc2cc1O)C1C(=O)c2ccccc2C1=O | 2 | 3 | 92* | -77 | 8 | 3
Cc1[nH]ccc(=O)c1OCc1ccc(Cl)cc1 | -14 | 1 | -18 | 6 | / | /
O=C(NC(=S)NNC(=O)[C@H]1C[C@@H]1c1ccccc1)c1cccc(F)c1 | -140 | / | -74 | -10 | -15 | -1
O=C(Nc1ccc2nc(-c3cccs3)[nH]c2c1)c1cccs1 | -2 | 7 | 18 | -11 | 1 | -8
CC(=O)OCC1OC(n2ncc(=O)n(Cc3ccccc3)c2=O)C(OC(C)=O)C1OC(C)=O (centres undefined) | -8 | 0 | 18 | 1 | -5 | 2
Cc1ccc(NC(=O)NC(=O)CSc2nnc(-c3ccc(Cl)cc3Cl)n2N)c(C)c1 | 11 | -5 | 5 | -16 | -1 | 3
N#C/C(=N\Nc1ccccc1F)c1nc(-c2ccccc2)cs1 | 4 | 0 | 3 | -5 | -8 | 1
COc1cccc(C2NC(=O)NC(C)=C2C(=O)Nc2ccc(C)cc2)c1OC (centres undefined) | -12 | 0 | -15 | -12 | 8 | 0
COCCSc1ccccc1C(=O)Nc1ccc(Cl)cc1 | -46 | 0 | 5 | 2 | -7 | 2

Screening results: PubChem, several laboratories
